Source: PubChem BioAssay AID1159580 (chemical genetic matrix, 2015)
In all, about 5,500 compounds went through this assay and about 2,000 (36%) were called active. About 18% were inconclusive and are not listed. No stated cut-off is given here; in the data, active means normalized growth mostly below about 0.91 (no sharp cut-off); inconclusive means no clear call, values can overlap the other calls; inactive means mostly above about 0.92. The list shows a part of the results.

Assay: chemical genetic growth profiling, strain panel (AID 1159580);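 further: tested at 20 µM; growth read once vehicle control cultures reached saturation at 30 °C; 1 = growth at the plate median or of vehicle wells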
Conditions: growth OD

Measured: normalized growth

CC(Oc1ccccc1)C(=O)N[C@@H]1C(=O)N2[C@@H]1SC(C)(C)[C@@H]2C(=O)O (some centres not stated)
inactive: S. cerevisiae deletion strains, locus YJR075W, strain HOC1, stronger effect = lower value 1.01 | S. cerevisiae deletion strains, locus YKL009W, strain mrt4, stronger effect = lower value 0.995 | S. cerevisiae deletion strains, locus YKL068W, stronger effect = lower value 1.01 | S. cerevisiae deletion strains, locus YKL085W, strain MDH1 (second series), stronger effect = lower value 1 | S. cerevisiae deletion strains, locus YKL085W, strain MDH1, stronger effect = lower value 1 | S. cerevisiae deletion strains, locus YKL160W, strain elf1, stronger effect = lower value 0.985 | S. cerevisiae deletion strains, locus YKL190W, strain CNB1, stronger effect = lower value 1.01 | S. cerevisiae deletion strains, locus YKR001C, strain vps1, stronger effect = lower value 1.02 | S. cerevisiae deletion strains, locus YKR026C, strain gcn3, stronger effect = lower value 0.993 | S. cerevisiae deletion strains, locus YKR091W, strain srl3, stronger effect = lower value 0.993 | S. cerevisiae deletion strains, locus YLL001W, strain dnm1, stronger effect = lower value 0.983 | S. cerevisiae deletion strains, locus YLL026W, stronger effect = lower value 0.998 | S. cerevisiae deletion strains, locus YLL041C, strain sdh2, stronger effect = lower value 0.992 | S. cerevisiae deletion strains, locus YLR027C, strain aat2, stronger effect = lower value 1 | S. cerevisiae deletion strains, locus YLR039C, strain RIC1, stronger effect = lower value 1.02 | S. cerevisiae deletion strains, locus YLR058C, strain SHM2, stronger effect = lower value 1.01 | S. cerevisiae deletion strains, locus YLR102C, strain apc9, stronger effect = lower value 1.02 | S. cerevisiae deletion strains, locus YLR113W, strain HOG1, stronger effect = lower value 1.01 | S. cerevisiae deletion strains, locus YLR221C, strain rsa3, stronger effect = lower value 0.981 | S. cerevisiae deletion strains, locus YLR258W, strain gsy2, stronger effect = lower value 0.986 | S. cerevisiae deletion strains, locus YLR262C, strain YPT6 (second series), stronger effect = lower value 1.01 | S. cerevisiae deletion strains, locus YLR262C, strain YPT6, stronger effect = lower value 1.04 | S. cerevisiae deletion strains, locus YLR268W, strain sec22, stronger effect = lower value 1.03 | S. cerevisiae deletion strains, locus YLR320W, strain mms22, stronger effect = lower value 0.984 | S. cerevisiae deletion strains, locus YLR330W, strain CHS5, stronger effect = lower value 1.01 | S. cerevisiae deletion strains, locus YLR342W, strain FKS1 (second series), stronger effect = lower value 1 | S. cerevisiae deletion strains, locus YLR342W, strain FKS1, stronger effect = lower value 1 | S. cerevisiae deletion strains, locus YLR357W, strain rsc2, stronger effect = lower value 0.978 | S. cerevisiae deletion strains, locus YLR370C, strain arc18, stronger effect = lower value 0.992 | S. cerevisiae deletion strains, locus YLR371W, strain rom2, stronger effect = lower value 1.02 | S. cerevisiae deletion strains, locus YLR384C, strain iki3, stronger effect = lower value 0.992 | S. cerevisiae deletion strains, locus YLR418C, strain cdc73, stronger effect = lower value 1.04 | S. cerevisiae deletion strains, locus YML016C, strain PPZ1, stronger effect = lower value 1.02 | S. cerevisiae deletion strains, locus YML032C, strain rad52, stronger effect = lower value 1.02 | S. cerevisiae deletion strains, locus YML120C, strain ndi1, stronger effect = lower value 0.985 | S. cerevisiae deletion strains, locus YML124C, strain tub3, stronger effect = lower value 1.02 | S. cerevisiae deletion strains, locus YMR058W, strain fet3, stronger effect = lower value 1 | S. cerevisiae deletion strains, locus YMR078C, strain ctf18, stronger effect = lower value 1.03 | S. cerevisiae deletion strains, locus YMR125W, strain sto1, stronger effect = lower value 0.992 | S. cerevisiae deletion strains, locus YMR129W, stronger effect = lower value 0.99 | S. cerevisiae deletion strains, locus YMR205C, strain PFK2, stronger effect = lower value 0.995 | S. cerevisiae deletion strains, locus YMR223W, strain ubp8, stronger effect = lower value 1.01 | S. cerevisiae deletion strains, locus YMR231W, strain pep5, stronger effect = lower value 1 | S. cerevisiae deletion strains, locus YMR263W, strain SAP30, stronger effect = lower value 1.01 | S. cerevisiae deletion strains, locus YMR307W, strain GAS1, stronger effect = lower value 1.02 | S. cerevisiae deletion strains, locus YNL067W, strain RPL9B, stronger effect = lower value 1.01 | S. cerevisiae deletion strains, locus YNL071W, strain lat1, stronger effect = lower value 0.996 | S. cerevisiae deletion strains, locus YNL128W, strain TEP1, stronger effect = lower value 1.02 | S. cerevisiae deletion strains, locus YNL153C, strain GIM3, stronger effect = lower value 1.01 | S. cerevisiae deletion strains, locus YNL183C, strain NPR1, stronger effect = lower value 0.972 | S. cerevisiae deletion strains, locus YNL209W, strain ssb2, stronger effect = lower value 0.996 | S. cerevisiae deletion strains, locus YNL233W, strain BNI4, stronger effect = lower value 1.02 | S. cerevisiae deletion strains, locus YNL248C, strain rpa49, stronger effect = lower value 0.991 | S. cerevisiae deletion strains, locus YNL250W, strain rad50, stronger effect = lower value 1.03 | S. cerevisiae deletion strains, locus YNL271C, strain bni1, stronger effect = lower value 1.02 | S. cerevisiae deletion strains, locus YNL298W, strain CLA4, stronger effect = lower value 1.03 | S. cerevisiae deletion strains, locus YNL307C, strain MCK1, stronger effect = lower value 1.03 | S. cerevisiae deletion strains, locus YNL322C, strain KRE1 (second series), stronger effect = lower value 1.01 | S. cerevisiae deletion strains, locus YNL322C, strain KRE1, stronger effect = lower value 1.01 | S. cerevisiae deletion strains, locus YNR049C, strain mso1, stronger effect = lower value 0.992 | S. cerevisiae deletion strains, locus YNR052C, strain pop2, stronger effect = lower value 1.02 | S. cerevisiae deletion strains, locus YOL006C, strain TOP1, stronger effect = lower value 1.05 | S. cerevisiae deletion strains, locus YOL012C, strain htz1 1.34 | S. cerevisiae deletion strains, locus YOL147C, strain pex11, stronger effect = lower value 1.02 | S. cerevisiae deletion strains, locus YOR001W, strain rrp6, stronger effect = lower value 1 | S. cerevisiae deletion strains, locus YOR061W, strain CKA2, stronger effect = lower value 1.02 | S. cerevisiae deletion strains, locus YOR069W, strain VPS5, stronger effect = lower value 1.01 | S. cerevisiae deletion strains, locus YOR070C, strain gyp1, stronger effect = lower value 0.992 | S. cerevisiae deletion strains, locus YOR080W, strain dia2, stronger effect = lower value 0.988 | S. cerevisiae deletion strains, locus YOR083W, strain WHI5, stronger effect = lower value 0.984 | S. cerevisiae deletion strains, locus YOR106W, strain vam3, stronger effect = lower value 0.979 | S. cerevisiae deletion strains, locus YOR136W, strain idh2, stronger effect = lower value 1.02 | S. cerevisiae deletion strains, locus YOR144C, strain elg1, stronger effect = lower value 1.03 | S. cerevisiae deletion strains, locus YOR184W, strain ser1, stronger effect = lower value 1.02 | S. cerevisiae deletion strains, locus YOR231W, strain MKK1, stronger effect = lower value 1.02 | S. cerevisiae deletion strains, locus YOR265W, strain rbl2, stronger effect = lower value 0.991 | S. cerevisiae deletion strains, locus YOR270C, strain vph1, stronger effect = lower value 1.04 | S. cerevisiae deletion strains, locus YOR290C, strain snf2, stronger effect = lower value 1.03 | S. cerevisiae deletion strains, locus YOR316C, strain cot1, stronger effect = lower value 1.02 | S. cerevisiae deletion strains, locus YPL051W, strain arl3, stronger effect = lower value 1.01 | S. cerevisiae deletion strains, locus YPL055C, strain LGE1, stronger effect = lower value 1.02 | S. cerevisiae deletion strains, locus YPL078C, strain atp4, stronger effect = lower value 0.994 | S. cerevisiae deletion strains, locus YPL106C, strain sse1, stronger effect = lower value 0.968 | S. cerevisiae deletion strains, locus YPL240C, strain hsp82, stronger effect = lower value 0.994 | S. cerevisiae deletion strains, locus YPL241C, strain CIN2, stronger effect = lower value 1.01 | S. cerevisiae deletion strains, locus YPL256C, strain CLN2, stronger effect = lower value 1.03 | S. cerevisiae deletion strains, locus YPR119W, strain clb2, stronger effect = lower value 1.02 | S. cerevisiae deletion strains, locus YPR141C, strain kar3, stronger effect = lower value 1.02 | S. cerevisiae deletion strains, locus YPR163C, strain tif3, stronger effect = lower value 1.04 | S. cerevisiae deletion strains, locus YPR167C, strain met16, stronger effect = lower value 1.02 | S. cerevisiae deletion strains, strain wtn01, stronger effect = lower value 1.02 | S. cerevisiae strains, strain wild type, stronger effect = lower value 1.02
